# ChEMBL document CHEMBL3988442, “University of Dundee, Small-Polar-MMV Screening Library” (2021)
# For part of these data: Results with a measured potency or affinity are listed apart.
# How the values were obtained:
# [1] = target: T1, Methionyl-tRNA synthetase, putative (Leishmania donovani (strain BPK282A1)) (UniProt E9BF75); test: Leishmania donovani Methionine tRNA synthetase (LdMetRS):v7. Dose response assay; format: functional; design: conc 80 nM, time 150 minutes
# T1 sequence (whole entry): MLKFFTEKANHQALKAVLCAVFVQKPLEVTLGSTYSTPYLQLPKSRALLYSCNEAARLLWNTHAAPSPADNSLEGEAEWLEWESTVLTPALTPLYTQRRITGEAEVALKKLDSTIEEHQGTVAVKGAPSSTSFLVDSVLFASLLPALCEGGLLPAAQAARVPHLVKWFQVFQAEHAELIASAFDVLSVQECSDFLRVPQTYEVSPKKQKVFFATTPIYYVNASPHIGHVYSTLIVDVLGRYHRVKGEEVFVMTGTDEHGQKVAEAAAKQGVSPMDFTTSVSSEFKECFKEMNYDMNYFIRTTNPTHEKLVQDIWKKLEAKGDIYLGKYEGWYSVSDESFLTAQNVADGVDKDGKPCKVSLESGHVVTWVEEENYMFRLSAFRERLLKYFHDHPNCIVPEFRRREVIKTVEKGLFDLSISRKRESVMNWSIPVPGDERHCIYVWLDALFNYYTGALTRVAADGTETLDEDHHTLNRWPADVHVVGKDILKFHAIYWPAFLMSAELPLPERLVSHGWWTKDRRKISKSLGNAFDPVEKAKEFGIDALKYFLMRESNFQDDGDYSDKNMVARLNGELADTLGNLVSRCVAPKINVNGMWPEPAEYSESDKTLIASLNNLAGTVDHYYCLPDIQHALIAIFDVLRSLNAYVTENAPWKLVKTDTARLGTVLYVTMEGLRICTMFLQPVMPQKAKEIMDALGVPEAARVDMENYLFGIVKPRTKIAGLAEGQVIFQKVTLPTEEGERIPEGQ
# [2] = target: Protein translocase subunit SecA (Escherichia coli (strain K12)) (UniProt P10408); test: Assay to Identify E. coli SecA ATPase Inhibitors; format: functional; design: scale not given: direction of the effect not stated beside the values; conditions: 30 µM
# Sequence of Protein translocase subunit SecA (Escherichia coli (strain K12)) (P10408 whole entry): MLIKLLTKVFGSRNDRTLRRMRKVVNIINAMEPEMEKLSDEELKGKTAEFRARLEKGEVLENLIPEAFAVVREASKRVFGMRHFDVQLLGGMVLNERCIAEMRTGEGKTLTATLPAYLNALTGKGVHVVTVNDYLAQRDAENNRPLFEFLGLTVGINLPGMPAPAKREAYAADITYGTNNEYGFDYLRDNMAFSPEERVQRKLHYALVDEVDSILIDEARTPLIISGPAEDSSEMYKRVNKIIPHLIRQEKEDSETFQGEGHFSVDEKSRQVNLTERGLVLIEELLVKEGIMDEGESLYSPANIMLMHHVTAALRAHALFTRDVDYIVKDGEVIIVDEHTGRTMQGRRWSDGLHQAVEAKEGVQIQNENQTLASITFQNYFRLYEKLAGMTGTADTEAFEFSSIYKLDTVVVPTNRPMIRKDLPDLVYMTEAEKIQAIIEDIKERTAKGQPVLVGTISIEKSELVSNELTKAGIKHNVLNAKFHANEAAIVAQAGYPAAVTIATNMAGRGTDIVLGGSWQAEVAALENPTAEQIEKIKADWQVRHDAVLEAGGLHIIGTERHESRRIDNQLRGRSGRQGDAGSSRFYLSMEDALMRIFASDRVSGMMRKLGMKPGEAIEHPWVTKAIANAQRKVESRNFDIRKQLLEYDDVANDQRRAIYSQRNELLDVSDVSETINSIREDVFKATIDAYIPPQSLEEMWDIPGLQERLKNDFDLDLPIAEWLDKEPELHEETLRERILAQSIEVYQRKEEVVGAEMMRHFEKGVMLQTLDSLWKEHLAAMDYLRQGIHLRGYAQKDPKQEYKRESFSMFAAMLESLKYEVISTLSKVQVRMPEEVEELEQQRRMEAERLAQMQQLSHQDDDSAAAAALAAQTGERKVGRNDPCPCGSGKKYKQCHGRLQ
# [3] = target: T2, Ubiquitin-activating enzyme e1, putative (Leishmania donovani (strain BPK282A1)) (UniProt E9BSI1); test: Leishmania donovani Ubiquitin Activating Enzyme (LdE1); format: functional; design: scale not given: direction of the effect not stated beside the values; conditions: 30 µM
# T2 sequence (whole entry): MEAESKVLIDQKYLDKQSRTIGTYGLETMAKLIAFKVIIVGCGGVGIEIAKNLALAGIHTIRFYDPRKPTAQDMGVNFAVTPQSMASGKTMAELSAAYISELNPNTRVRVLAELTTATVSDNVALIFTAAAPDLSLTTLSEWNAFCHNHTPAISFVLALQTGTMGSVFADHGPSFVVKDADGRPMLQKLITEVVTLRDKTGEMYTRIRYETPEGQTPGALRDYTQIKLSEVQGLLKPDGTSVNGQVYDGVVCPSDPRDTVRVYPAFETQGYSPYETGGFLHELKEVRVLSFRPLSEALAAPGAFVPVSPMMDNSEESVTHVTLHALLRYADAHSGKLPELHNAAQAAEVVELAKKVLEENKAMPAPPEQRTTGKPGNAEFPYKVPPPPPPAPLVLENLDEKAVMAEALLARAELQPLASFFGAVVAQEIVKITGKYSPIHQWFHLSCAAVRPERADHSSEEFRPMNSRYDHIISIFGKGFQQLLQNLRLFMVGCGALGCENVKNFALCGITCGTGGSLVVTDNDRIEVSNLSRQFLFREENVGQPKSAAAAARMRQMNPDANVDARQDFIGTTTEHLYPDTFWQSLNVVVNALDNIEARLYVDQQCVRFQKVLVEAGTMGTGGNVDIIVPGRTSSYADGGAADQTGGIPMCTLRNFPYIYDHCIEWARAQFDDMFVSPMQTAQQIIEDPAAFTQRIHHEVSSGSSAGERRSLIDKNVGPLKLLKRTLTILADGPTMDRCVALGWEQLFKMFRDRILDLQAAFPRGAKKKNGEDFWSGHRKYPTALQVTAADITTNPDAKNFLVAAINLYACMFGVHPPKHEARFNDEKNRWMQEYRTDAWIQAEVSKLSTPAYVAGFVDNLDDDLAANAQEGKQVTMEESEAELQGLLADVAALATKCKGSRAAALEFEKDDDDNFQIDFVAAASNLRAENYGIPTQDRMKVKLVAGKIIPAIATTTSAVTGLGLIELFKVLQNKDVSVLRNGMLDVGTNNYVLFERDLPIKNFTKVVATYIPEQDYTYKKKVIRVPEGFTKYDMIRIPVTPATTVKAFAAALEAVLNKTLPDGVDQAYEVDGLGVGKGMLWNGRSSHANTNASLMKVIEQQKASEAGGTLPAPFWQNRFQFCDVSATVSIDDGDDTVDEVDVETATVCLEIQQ
# [4] = target: Sialic acid-binding Ig-like lectin 9 (Homo sapiens) (UniProt Q9Y336); test: Hs-Siglec9 ALPHAscreen SOP 20170721; design: scale not given: direction of the effect not stated beside the values; conditions: 10 µM
# Sequence of Sialic acid-binding Ig-like lectin 9 (Homo sapiens) (Q9Y336 whole entry): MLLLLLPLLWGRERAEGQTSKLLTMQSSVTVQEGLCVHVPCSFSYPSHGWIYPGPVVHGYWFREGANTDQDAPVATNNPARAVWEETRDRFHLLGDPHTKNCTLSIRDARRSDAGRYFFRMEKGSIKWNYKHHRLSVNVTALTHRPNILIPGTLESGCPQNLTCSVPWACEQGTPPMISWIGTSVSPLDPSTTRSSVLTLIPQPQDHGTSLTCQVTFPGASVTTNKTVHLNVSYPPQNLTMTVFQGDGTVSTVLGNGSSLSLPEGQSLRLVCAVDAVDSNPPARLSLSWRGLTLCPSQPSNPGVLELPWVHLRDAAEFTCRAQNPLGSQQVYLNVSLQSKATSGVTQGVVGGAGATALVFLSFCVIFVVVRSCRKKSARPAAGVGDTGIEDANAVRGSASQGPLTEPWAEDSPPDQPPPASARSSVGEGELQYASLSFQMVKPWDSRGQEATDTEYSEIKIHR
# Trypanosoma cruzi = test: Trypanosoma cruzi phosphomannomutase and mannose-1-phosphate guanylyltransferase assay; format: functional; design: scale not given: direction of the effect not stated beside the values; conditions: 10 µM
# [5] = target: T3, Arginase-2, mitochondrial (Homo sapiens) (UniProt P78540); test: in vitro enzyme assay to detect the production of urea directly proportional to the activity of Arginase II; format: functional; design: scale not given: in the data most compounds retested in dose-response had high values; conditions: 33.3 µM
# T3 sequence (whole entry): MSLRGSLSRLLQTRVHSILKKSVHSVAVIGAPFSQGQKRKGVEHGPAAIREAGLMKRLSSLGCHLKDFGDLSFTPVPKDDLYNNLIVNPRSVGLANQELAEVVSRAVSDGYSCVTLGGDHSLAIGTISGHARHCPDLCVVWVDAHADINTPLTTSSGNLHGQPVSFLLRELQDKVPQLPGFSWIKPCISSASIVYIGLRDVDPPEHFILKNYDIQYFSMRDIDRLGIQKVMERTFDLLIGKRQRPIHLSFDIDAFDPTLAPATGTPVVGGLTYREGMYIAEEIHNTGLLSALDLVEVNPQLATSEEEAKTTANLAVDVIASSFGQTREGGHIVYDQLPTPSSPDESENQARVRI
# [6] = target: T4, Proteasome subunit beta (Trypanosoma cruzi) (UniProt O96673); test: Trypanosoma cruzi proteasome chymotrypsin-like activity (TcProtChymo) assay.; format: functional; design: scale not given: in the data most compounds retested in dose-response had high values; conditions: 9.37 µM
# T4 sequence (whole entry): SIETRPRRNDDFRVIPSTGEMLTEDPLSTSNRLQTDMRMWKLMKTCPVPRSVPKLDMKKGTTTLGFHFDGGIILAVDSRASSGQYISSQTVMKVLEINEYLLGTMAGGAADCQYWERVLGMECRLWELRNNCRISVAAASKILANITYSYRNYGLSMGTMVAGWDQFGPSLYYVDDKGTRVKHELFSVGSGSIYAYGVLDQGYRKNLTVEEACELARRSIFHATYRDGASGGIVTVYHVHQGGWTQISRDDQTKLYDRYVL
# Homo sapiens = species on record: Homo sapiens; test: To identify inhibition of the IFN signalling (Jak-Stat) pathway via expression of an eGFP reporter gene under the control of an IFN-stimulated response element (ISRE) containing MxA promoter.; format: functional; design: scale not given: direction of the effect not stated beside the values; conditions: 30 µM
# [7] = target: T5, Tyrosyl-tRNA synthetase, putative (Trypanosoma cruzi (strain CL Brener)) (UniProt Q4DSP6); test: Trypanosoma cruzi tyrosyl tRNA synthetase (TcYRS) _High Tyrosine SOP; format: functional; design: scale not given: in the data most compounds retested in dose-response had high values; conditions: 30 µM
# T5 sequence (whole entry): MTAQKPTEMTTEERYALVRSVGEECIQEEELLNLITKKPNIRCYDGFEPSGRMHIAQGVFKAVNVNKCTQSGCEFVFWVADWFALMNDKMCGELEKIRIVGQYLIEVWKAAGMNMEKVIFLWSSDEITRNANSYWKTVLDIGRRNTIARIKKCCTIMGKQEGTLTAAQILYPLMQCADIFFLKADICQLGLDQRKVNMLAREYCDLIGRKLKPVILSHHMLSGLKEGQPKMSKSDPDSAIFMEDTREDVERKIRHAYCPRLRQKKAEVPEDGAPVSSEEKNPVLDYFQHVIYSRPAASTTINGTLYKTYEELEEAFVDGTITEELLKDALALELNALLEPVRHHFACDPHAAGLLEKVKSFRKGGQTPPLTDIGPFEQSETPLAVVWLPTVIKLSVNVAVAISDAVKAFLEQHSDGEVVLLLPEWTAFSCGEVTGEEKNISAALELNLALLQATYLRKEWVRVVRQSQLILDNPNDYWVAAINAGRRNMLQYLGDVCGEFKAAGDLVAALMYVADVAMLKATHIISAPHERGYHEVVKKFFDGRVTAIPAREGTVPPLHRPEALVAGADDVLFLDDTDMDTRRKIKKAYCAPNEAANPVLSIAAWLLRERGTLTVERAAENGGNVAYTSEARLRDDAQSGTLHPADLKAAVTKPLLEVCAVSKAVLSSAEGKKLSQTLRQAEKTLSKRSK
# [8] = target: T5, Tyrosyl-tRNA synthetase, putative (Trypanosoma cruzi (strain CL Brener)); test: Trypanosoma cruzi tyrosyl tRNA synthetase (TcYRS) SOP; format: functional; design: scale not given: direction of the effect not stated beside the values; conditions: 30 µM
# [9] = target: Chromo domain-containing protein 1 (Saccharomyces cerevisiae (strain ATCC 204508 / S288c) (Baker's yeast)) (UniProt P32657); test: ScCHD-1 Enzyme Inhibition Assay; format: functional; design: scale not given: in the data most compounds retested in dose-response had high values; conditions: 30 µM
# Sequence of Chromo domain-containing protein 1 (Saccharomyces cerevisiae (strain ATCC 204508 / S288c) (Baker's yeast)) (P32657 whole entry, the tested form may be a part): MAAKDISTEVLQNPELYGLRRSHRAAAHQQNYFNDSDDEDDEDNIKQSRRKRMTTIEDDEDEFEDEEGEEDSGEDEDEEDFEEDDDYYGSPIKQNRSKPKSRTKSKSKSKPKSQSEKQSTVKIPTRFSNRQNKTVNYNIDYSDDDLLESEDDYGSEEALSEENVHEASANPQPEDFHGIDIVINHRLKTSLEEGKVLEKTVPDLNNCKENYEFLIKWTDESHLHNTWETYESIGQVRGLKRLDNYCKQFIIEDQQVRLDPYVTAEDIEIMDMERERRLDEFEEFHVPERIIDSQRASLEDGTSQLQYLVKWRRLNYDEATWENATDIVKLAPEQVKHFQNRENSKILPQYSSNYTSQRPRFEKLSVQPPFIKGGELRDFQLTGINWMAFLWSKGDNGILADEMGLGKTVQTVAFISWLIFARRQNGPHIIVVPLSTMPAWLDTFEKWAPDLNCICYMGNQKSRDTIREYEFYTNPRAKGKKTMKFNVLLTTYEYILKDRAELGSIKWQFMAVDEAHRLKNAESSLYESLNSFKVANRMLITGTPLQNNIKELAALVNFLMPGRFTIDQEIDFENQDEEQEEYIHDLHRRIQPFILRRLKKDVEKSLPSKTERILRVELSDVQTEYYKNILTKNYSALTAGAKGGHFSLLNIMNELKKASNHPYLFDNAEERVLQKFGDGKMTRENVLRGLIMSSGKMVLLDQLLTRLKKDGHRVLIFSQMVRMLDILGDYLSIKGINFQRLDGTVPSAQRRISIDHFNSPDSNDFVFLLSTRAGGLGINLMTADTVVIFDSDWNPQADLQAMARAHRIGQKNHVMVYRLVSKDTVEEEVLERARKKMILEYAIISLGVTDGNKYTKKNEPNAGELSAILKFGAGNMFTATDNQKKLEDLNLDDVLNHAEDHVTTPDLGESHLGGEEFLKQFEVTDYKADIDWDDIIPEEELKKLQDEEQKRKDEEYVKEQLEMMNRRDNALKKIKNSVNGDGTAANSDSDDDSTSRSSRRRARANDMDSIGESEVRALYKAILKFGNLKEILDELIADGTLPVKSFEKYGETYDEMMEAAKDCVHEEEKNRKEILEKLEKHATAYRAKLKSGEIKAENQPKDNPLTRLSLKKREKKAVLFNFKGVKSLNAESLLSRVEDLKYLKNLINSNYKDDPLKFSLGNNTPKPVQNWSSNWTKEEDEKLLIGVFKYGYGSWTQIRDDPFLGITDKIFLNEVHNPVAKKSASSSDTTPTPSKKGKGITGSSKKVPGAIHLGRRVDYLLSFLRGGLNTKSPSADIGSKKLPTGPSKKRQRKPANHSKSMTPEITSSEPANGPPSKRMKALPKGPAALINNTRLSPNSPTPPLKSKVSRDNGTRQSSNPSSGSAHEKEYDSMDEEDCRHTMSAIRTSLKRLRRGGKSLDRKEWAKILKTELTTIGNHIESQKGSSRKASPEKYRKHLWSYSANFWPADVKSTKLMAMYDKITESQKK
# [10] = target: AMP-activated protein kinase, AMPK (Homo sapiens) (UniProt P54646+O43741+P54619+Q9UGJ0+Q9Y478+Q13131+Q9UGI9); test: AMP-dependent Kinase enzyme assay. An in vitro enzyme assay that detects ADP turnover that is directly proportional to AMPK activity. This uses naive AMPK that is activated during the assay with MK-8722; format: functional; design: scale not given: direction of the effect not stated beside the values; conditions: 30 µM
compound,measurement,setting,value
O=C(NC1CC1)c1ccc2ccc(N3CCN(CC4CC4)CC3)n2c1,PXC50,"[1]; BOTTOM 0.467703885, HILLSLOPE 1.411799655, MAX_EFFECT 58.90736342, TOP 70.88537837",4.49
same,PXC50,"[1]; BOTTOM 3.025092892, HILLSLOPE 1.100251625, MAX_EFFECT 63.9084507, TOP 101.8817942",4.18
same,PXC50,"[1]; BOTTOM 3.903834548, HILLSLOPE 2.10176548, MAX_EFFECT 63.76811594, TOP 66.05792102",4.72
same,PXC50,"[1]; BOTTOM -3.956247574, HILLSLOPE 1.036561065, MAX_EFFECT 73.83512545, TOP 100.0",4.45
same,PXC50,"[1]; BOTTOM -4.174046537, HILLSLOPE 0.97706716, MAX_EFFECT 63.03630363, TOP 100.0",4.22
same,Percent Effect,[2],0.138%
same,Percent Effect,[3],9.09%
same,Percent Effect,[4],0.503%
same,Percent Effect,Trypanosoma cruzi,7.69%
same,Percent Effect,[5],-1.37%
same,Percent Effect,[6],9.19%
same,Percent Effect,Homo sapiens,-15.1%
same,Percent Effect,[7],45.4%
same,Percent Effect,[8],22.5%
same,Percent Effect,[9],-3.97%
Cc1cc(C)n(-c2nc(NCCCO)c3c4c(sc3n2)CCCC4)n1,PXC50,"[1]; BOTTOM 0.694327114, HILLSLOPE 1.749821258, MAX_EFFECT 87.74703557, TOP 100.0",4.43
same,PXC50,"[1]; BOTTOM 1.783825543, HILLSLOPE 1.533717892, MAX_EFFECT 94.44444444, TOP 106.8963367",4.59
same,PXC50,"[1]; BOTTOM 1.928318756, HILLSLOPE 2.074005498, MAX_EFFECT 78.73015873, TOP 100.0",4.27
same,PXC50,"[1]; BOTTOM 4.876612539, HILLSLOPE 1.662902224, MAX_EFFECT 88.59060403, TOP 97.50762335",4.61
same,PXC50,"[1]; BOTTOM 5.143035966, HILLSLOPE 1.849282201, MAX_EFFECT 96.18717504, TOP 100.0",4.48
Cc1cccnc1NC(=O)NCc1ccc(N2CCNC(=O)C2)cc1,PXC50,"[1]; BOTTOM 2.91901785, HILLSLOPE 1.51189845, MAX_EFFECT 82.83828383, TOP 100.0",4.39
same,PXC50,"[1]; BOTTOM 3.848291916, HILLSLOPE 1.411514836, MAX_EFFECT 84.7826087, TOP 100.0",4.45
same,PXC50,"[1]; BOTTOM 5.032769966, HILLSLOPE 1.524648586, MAX_EFFECT 89.96415771, TOP 100.0",4.48
same,PXC50,[1]; MAX_EFFECT 2.073365231,< 4
same,PXC50,[1]; MAX_EFFECT 2.495201536,< 4
same,Percent Effect,[2],-3.51%
same,Percent Effect,[3],15.6%
same,Percent Effect,[10],9.04%
same,Percent Effect,[4],11.4%
same,Percent Effect,Trypanosoma cruzi,1.5%
same,Percent Effect,[5],-2.13%
same,Percent Effect,[6],8.78%
same,Percent Effect,Homo sapiens,5.74%
same,Percent Effect,[7],41.8%
same,Percent Effect,[8],34.1%
same,Percent Effect,[9],-8.16%
